Laboratory results as given in PubChem BioAssay AID504332 (National Center for Advancing Translational Sciences (NCATS), 2011).
Screen size: about 350,000 compounds; about 31,000 (8.9%) were called active. Not shown: some 15% with an inconclusive outcome. This excerpt belongs to a sample that is enriched for actives. Unmarked numbers belong to inactive results. Calls come from the whole dose curve; as a rule, active = well fitted inhibition curve with a large enough effect; inconclusive = small, poorly fitted or top-dose-only effect; inactive = no such curve, though single readings can be large or run the other way.

target: Histone-lysine N-methyltransferase EHMT2 (Homo sapiens) (UniProt Q96KQ7); test: qHTS Assay for Inhibitors of Histone Lysine Methyltransferase G9a; conditions: G9a H3K9 monomethylation, AlphaScreen, 2 h; series mostly up to 59 µM; activity, negative = inhibition: at the top concentration; note: nearly all actives have a fitted effect of over 75% in size
Sequence (Q96KQ7 913-1193 limits assumed): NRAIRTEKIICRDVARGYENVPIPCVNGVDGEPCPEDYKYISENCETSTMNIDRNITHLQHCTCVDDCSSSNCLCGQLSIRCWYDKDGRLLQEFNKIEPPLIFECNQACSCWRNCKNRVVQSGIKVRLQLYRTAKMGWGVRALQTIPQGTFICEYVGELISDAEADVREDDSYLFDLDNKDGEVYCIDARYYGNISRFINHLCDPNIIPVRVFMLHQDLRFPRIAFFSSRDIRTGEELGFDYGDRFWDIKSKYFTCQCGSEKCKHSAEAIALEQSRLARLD
In short: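 Chemiluminescent proximity detection of H3K9 monomethylation, read after 10 min bead incubation in the dark. Reaction: 20 nM G9a, 500 nM biotin-H3K9 peptide, 20 uM SAM cofactor, 2 h, room temperature, following 15 min enzyme-compound preincubation.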
% is set by controls: 0 for no effect and ±100 for the full control effect; potency is the fitted concentration of half-maximal effect.

SMILES | activity, negative = inhibition | Potency
CC1CCCN(C(=O)c2cc(-c3ccco3)nc3ccccc23)C1 (stereo unspecified) | -9.53% [at 2.33 µM] | 
O=c1oc2c(CN3CCCCC3)c(O)ccc2c2c1CCCCC2 | 0.621% [at 102 µM] | 
CCN(CC(=O)Nc1ccccc1OC)C(=O)CC1CC2CCC1C2 (stereo unspecified) | -48.1% | 
Brc1ccc(C2=NCCC(c3ccccc3)O2)cc1 (stereo unspecified) | 15.4% [at 102 µM] | 
Cc1cc(C)nc(NC(=O)c2cccc([N+](=O)[O-])c2)c1 | 0.861% [at 102 µM] | 
COCCN1C(=O)C(=O)/C(=C(/O)c2ccc(S(=O)(=O)N3CCCCC3)cc2)C1c1ccc(OC)c(OC)c1 (stereo unspecified) | 81.3% [at 102 µM] | 
CCN(CC)S(=O)(=O)c1ccc(C)c(NC(=O)COc2ccc(Br)cc2Cl)c1 | 13.3% | 
CC(=O)Nc1cccc(NC(=O)CSc2cn(CC(=O)N3CCCC3)c3ccccc23)c1 | -7.24% | 
CCOC(=O)N1CCN(C(=O)c2ccc(S(=O)(=O)c3ccc(C)cc3)c(NC(C)=O)c2)CC1 | 29.4% [at 0.501 µM] | 
CN(C)CCn1c2c(c(SCC(=O)Nc3ccccc3C(F)(F)F)nc1=O)CCCC2 | 7.38% [at 0.501 µM] | 
c1nc(COc2nsnc2N2CCOCC2)cs1 | 15.5% [at 2.33 µM] | 
CCCn1c(N)c(C(=O)CSc2nnc3n2CCCCC3)c(=O)[nH]c1=O | -11.9% | 
CC(=O)N1CCN(C(=O)c2cc(-c3ccc(C)o3)nc3ccccc23)CC1 | -3.86% [at 0.501 µM] | 
CCOC(=O)c1scc(-c2ccc(C)cc2)c1S(=O)(=O)Nc1cc(C)ccc1C | -5.5% | 
CCCCN(C(=O)C(CCSC)N1C(=O)c2ccccc2C1=O)c1c(N)n(CCC)c(=O)[nH]c1=O (stereo unspecified) | 17.2% [at 12.7 µM] | 
COc1ccc(Cl)cc1CSc1ncn[nH]1 | 22.2% [at 102 µM] | 
CCOC(=O)c1c(C)[nH]c(CCC(=O)Nc2ccc(OC)c(OC)c2)c1C | 12% | 
CCc1nn(CCCC(=O)NCc2ccccc2OC)c(=O)c2cc3occc3n12 | 9.29% | 
CCN(CC)CCN1C(=O)C2C(C(=O)Nc3ccc(Br)cc3)C3C=CC2(O3)C1C(=O)NC1CCCCC1 (stereo unspecified) |  | 50.1 µM (active)
O=C(C1CCN(S(=O)(=O)c2cnc[nH]2)CC1)N1CCN(Cc2ccc3c(c2)OCO3)CC1 | -12% [at 12.7 µM] | 
CCNS(=O)(=O)c1cc(-c2nnc(Nc3cccc(C(F)(F)F)c3)c3ccccc23)ccc1C | -24.3% | 
Cc1cc(C)cc(OCC(=O)OCC(=O)NC2CCCC2)c1 | -28.2% [at 2.33 µM] | 
O=C(Nc1cccc(O)c1)c1ccc(C(=O)c2ccccc2)o1 | 2.32% [at 102 µM] | 
O=S(=O)(Nc1ccc2nc(N3CCOCC3)sc2c1)c1ccccc1 |  | 50.1 µM (active)
O=C(CN1C(=O)CCC1=O)Nc1ccc(S(=O)(=O)N2CCOCC2)cc1 | 7.29% | 
COc1cccc(NC(=O)CN2C(=O)c3ccccc3Sc3ncccc32)c1 | -3.8% | 

SMILES | activity, negative = inhibition | Potency
Cc1ccccc1NC(=O)Cn1cc(C(=O)c2cccs2)c2ccccc21 | -6.24% | 
C=C1c2cc(CC)ccc2NC(=O)N1c1ccc(C)cc1 |  | 11.2 µM (active)
COc1cc(OC)c(C(=O)Nc2ccccc2-c2ccccc2)cc1OC | -48.3% [at 102 µM] | 
CCN(CC(=O)Nc1ccc(Cl)c(S(=O)(=O)N(C)C)c1)Cc1nc2ccccc2c(=O)[nH]1 |  | 39.8 µM (active)
CC[C@H](C)C(=O)N[C@H]1CCCN1C(=O)/C=C/c1ccccc1 | 11.1% [at 2.33 µM] | 
CCOc1c(CNCc2ccc(C(=O)O)cc2)cccc1OC | -6.88% [at 102 µM] | 
CC(C)c1nnc(NC(=O)COC(=O)/C=C/c2ccc([N+](=O)[O-])cc2)s1 | 105% [at 102 µM] | 
CCCC(=O)N1CCc2[nH]c3ccccc3c2C1 |  | 39.8 µM (active)
CCc1cc(-c2n[nH]c(=S)n2CC(C)C)cs1 |  | 1.78 µM (active)
Cc1csc(NC(=O)CSc2ccc(-c3ccc(F)cc3)nn2)n1 | -4.33% [at 102 µM] | 
CCN1C(=O)c2cccc3c(S(=O)(=O)Nc4ccccc4O)ccc1c23 |  | 44.7 µM (active)
C/C(=N/Nc1nc(-c2ccccc2)c(CC(=O)O)s1)c1ccccc1 |  | 1.78 µM (active)
Cc1cccc(C)c1NC(=O)CNC(=O)c1c(C)nn(-c2ccccc2)c1C | 1.23% [at 102 µM] | 
Cc1ccc(C)c(N2CCN(CCCNC(=O)Nc3ccc(Cl)cc3)CC2)c1 | -40.9% | 
COCCCNC(=S)NC(=O)c1ccccc1 | 6.49% | 
COc1ccc(CNC(=O)c2cc3c(=O)[nH]c4ccccc4c3s2)cc1 | 10.3% | 
CCc1ccc2oc(-c3ccc(C)c(NC(=O)/C=C/c4ccco4)c3)nc2c1 | -28.5% | 
Cc1cc(O)c(NC(=O)c2ccc(C)c([N+](=O)[O-])c2)cc1C | 5.04% [at 102 µM] | 
CCCNC(=O)C1CCC(Cn2c(=O)c3sccc3n(Cc3ccccc3F)c2=O)CC1 (stereo unspecified) | 9.39% | 
COc1ccc(OC)c(CNC(=O)Cn2nc(C)c3c(C)n(-c4ccc(C)cc4)nc3c2=O)c1 | 18% | 
CCC1(CC)Cc2ccccc2-c2nc(CCl)[nH]c(=O)c21 | -21.1% [at 102 µM] | 
CCOc1ccc(/C=N/Nc2nncc(-c3ccccc3)n2)cc1OC | 16% [at 102 µM] | 
O=C(CN1CCN(S(=O)(=O)c2ccc(Cl)s2)CC1)N1CCCCC1 | 18.1% [at 2.33 µM] | 
COc1ccc(-c2nc(CS(=O)(=O)CC(=O)NCc3cccc(Br)c3)c(C)o2)cc1 |  | 44.7 µM (active)
CCOC(=O)N1CCN(Cc2nc3cc(NC(C)=O)ccc3n2C)CC1 | 18.2% [at 102 µM] | 
N#Cc1ccc(C2=CC(=O)C[C@H](c3ccc(Cl)cc3)C2)cc1 | -28.8% [at 0.501 µM] | 

SMILES | activity, negative = inhibition | Potency
CN(Cc1ccccc1)c1ncnc2onc(-c3ccc(F)cc3)c12 | 6.18% | 
COc1cc2c(cc1OC)[C@@H](Cc1cc(OC)c(OC)c(OC)c1)[N+](C)(CCCOC(=O)CC/C=C/CCC(=O)OCCC[N+]1(C)CCc3cc(OC)c(OC)cc3[C@H]1Cc1cc(OC)c(OC)c(OC)c1)CC2 (stereo partly specified) | 6.96% [at 12.7 µM] | 
COc1cccc(-c2nnc(SCC(=O)N3CCC(C)CC3)o2)c1 | 1.74% | 
Cc1ccc(Cl)cc1NC(=S)N(CCN(C)C)Cc1cccs1 |  | 39.8 µM (active)
CCCn1c(=S)[nH]c2ccc(C(F)(F)F)cc21 |  | 11.2 µM (active)
CC(C)c1ccc(NC(=O)c2ccc3c(O)c(S(=O)(=O)c4ccccc4)c(=O)[nH]c3c2)cc1 | -29.3% | 
COc1ccccc1OCCCn1c(-c2ccc(Cl)cc2)nc2ccccc2c1=O | 1.97% | 
O=C(c1ccccc1F)N1CCC(c2nc3c(nnn3Cc3cccc(F)c3)c(=O)[nH]2)CC1 |  | 1 µM (active)
S=c1[nH]nc(-c2ccco2)n1/N=C/c1ccccc1 |  | 1.58 µM (active)
CCN(CC(=O)Nc1cc(Cl)ccc1C)C(=O)CSCc1ccccc1 | -2.77% [at 102 µM] | 
CN(C)S(=O)(=O)c1ccc(N2CCCC2)c(C(=O)Nc2ccc(Br)cc2F)c1 | 26.4% [at 2.33 µM] | 
COc1cccc(C(=O)N2CCC(n3nccc3NC(=O)C3CCOC3)CC2)c1 (stereo unspecified) | -5.15% [at 0.501 µM] | 
N#Cc1cccc(OC(=O)c2ccc3c(=O)n4c(nc3c2)CCC4)c1 | -1.34% [at 0.501 µM] | 
CCC(=O)N1CCc2cc(Br)cc(S(=O)(=O)CCC(=O)NCCc3ccc(OC)c(OC)c3)c21 | 8.33% | 
Cc1ccccc1-n1nc(SCC(=O)O)sc1=S |  | 50.1 µM (active)
CCOC(=O)C1=C(C)NC(SC)=NC1c1ccccc1 (stereo unspecified) |  | 2 µM (active)
COc1ccc(S(=O)(=O)NCCCCOc2ccc(Cl)cc2)cc1 | 21.3% [at 2.33 µM] | 
Cc1cccc(C(=O)NNC(=O)c2cccc([N+](=O)[O-])c2)c1 | -38.6% [at 102 µM] | 
CC(=O)N1CCCc2cc(S(=O)(=O)Nc3ccc(Cl)cc3F)ccc21 | 3.87% | 
c1n[nH]c(NCc2ccc3c(c2)OCO3)n1 | -1.38% | 
CCCSc1ncc(Cl)c(C(=O)Nc2c(C(=O)Nc3ccccc3)oc3ccccc23)n1 | -2.95% | 
CCCNC(=O)C(CC)n1nc(CC)n2c(cc3oc(C)cc32)c1=O (stereo unspecified) | -25.5% | 
Cc1cccc(C2CC(=O)Oc3c2c(=O)n(C)c2ccccc32)c1 (stereo unspecified) | 8.57% | 
O=C(CNC(=O)c1cccnc1)N/N=C/c1cc(Br)c(O)c(Br)c1 | -7.91% [at 102 µM] | 
CCOC(=O)C1(CCOc2ccccc2)CCN(Cc2ccc(C#CCCO)cc2)CC1 | -13.7% [at 102 µM] | 
CCCC(=O)Nc1ncnc2c1ncn2[C@@H]1O[C@@H]2OP(=O)(O)OC[C@H]2[C@H]1OC(=O)CCC | 4.63% | 

SMILES | activity, negative = inhibition | Potency
CC1CC(C)(C)CC2(C1)NC(=O)N(CC(=O)Nc1nccs1)C2=O (stereo unspecified) | 13.6% [at 0.501 µM] | 
O=C(COC(=O)CNC(=O)C1CCCCC1)Nc1cccc(F)c1 | -1.37% [at 12.7 µM] | 
CCCCNC(=O)N1CCCC(N(C)CCc2ccc(OC)c(OC)c2)C1 (stereo unspecified) | 38.3% [at 102 µM] | 
O=C(O)CCC(=O)N(Cc1cccs1)Cc1cccs1 |  | 50.1 µM (active)
COc1ccccc1C1=Nc2cccc3cccc(c23)N1 | 39.6% [at 0.501 µM] | 
O=C(OCC(=O)N1CCOCC1)c1ccc2ccccc2c1 | 0.153% | 
CN=C1S/C(=C\c2c(OC)cc(OC)cc2OC)C(=O)N1C | -4.41% [at 102 µM] | 
COc1ccc(Cc2nnc(SCC(=O)Nc3ccc(C)c(C)c3)o2)cc1OC | -11.7% [at 102 µM] | 
O=C(Cn1c(=S)nc2ccccn21)N1CCc2ccccc2C1 |  | 12.6 µM (active)
Cc1cccc(NC(=O)c2ccc(COc3ccccc3[N+](=O)[O-])o2)n1 | -23.8% [at 102 µM] | 
COC(=O)c1ccccc1NC(=O)Cn1c(=O)cc(C)c2c(C)nn(-c3cccc(Cl)c3C)c21 | 1.79% | 
Cc1nnc(Sc2nc3c(c(=O)[nH]c(=O)n3C)n2Cc2ccccc2)s1 | 17.7% [at 12.7 µM] | 
COc1ccc2c(c1)c(C(=O)N/N=C/c1cccs1)c(C)n2C | 28.4% [at 102 µM] | 
CCN(CC)c1ccc(NC(=O)CCc2nnc3ccc(N4CCCCC4)nn23)c(C)c1 |  | 44.7 µM (active)
O=Cc1c(NCCCN2CCCC2=O)c2ccccc2[nH]c1=O | 20.8% [at 102 µM] | 
CC(Sc1nnc(-c2ccccc2F)n1C1CC1)C(N)=O (stereo unspecified) | -3.42% | 
COc1ccccc1N1CCN(Cc2ccc(OC)c3ccccc23)CC1 |  | 8.91 µM (active)
CNC(=S)Nc1ccc([N+](=O)[O-])cc1 |  | 56.2 µM (active)
CC(=O)c1ccc(N2CCN(CC(=O)Nc3ccccc3N3CCOCC3)CC2)cc1 | -4.9% | 
Cc1ccc(OCc2nc3ccccc3n2C)cc1 | 4.42% [at 0.501 µM] | 
CC(=O)c1ccccc1OCc1ccc(C(=O)c2ccccc2)cc1 | 171% [at 102 µM] | 
O=C(NCC(=O)N1CCCC(C(F)(F)F)C1)c1ccccc1F (stereo unspecified) | -3.38% [at 102 µM] | 
CN(Cc1ccccc1)Cc1ccccc1F |  | 8.91 µM (active)
